{"source": "PubChem BioAssay (NCATS)", "note": "Several values for one entry are separate records, joined by “and”; a condition that tells them apart may be missing. Equal values may be shown once. Inconclusive results are not listed. Activity calls are given as the source filed them. Calls follow the shape of the dose curve; as a rule, active = well fitted cell-killing curve with a large enough effect; inconclusive = small, poorly fitted or top-dose-only effect; inactive = flat fitted curve, though single readings scatter. Potency is read from the fitted curve at half-maximal effect."}
{"assay": "Cellular viability qHTS for adrenocortical cancer (ACC) cell line NCI-H295R (AID 1963990); also: nearly all actives have a fitted effect of over 60% in size;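 as to activity change, negative = viability loss: 0% = DMSO only wells and -100% = full killing with cytotoxic reference compound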", "conditions": "CellTiter-Glo ATP luminescence, 48 h; series mostly up to 46.1 µM; activity change, negative = viability loss: at the top concentration", "summary_of_the_method": "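Compound titrations (up to 46 uM final) are applied to NCI-H295R cultures for 48 h at 37C. Viable cell number is estimated by CellTiter-Glo signal, normalised to DMSO and doxorubicin controls.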"}
{"smiles": "C[C@H](Nc1ncnc2nc[nH]c12)c1nc2ccc(F)cc2c(=O)n1-c1ccccc1", "activity change, negative = viability loss": "-6.54% (inactive)"}
{"smiles": "C=CC(=O)NCNC(=O)C=C", "activity change, negative = viability loss": "2.78% [at 92.7 µM] (inactive)"}
{"smiles": "COP(=S)(OC)Oc1ccc(S(=O)(=O)N(C)C)cc1", "activity change, negative = viability loss": "-2.6% (inactive)"}
{"smiles": "Nc1nc(N)nc(NC2CC2)n1", "activity change, negative = viability loss": "-12.3% (inactive)"}
{"smiles": "CCCN1CCC[C@@H]2Cc3nc(N)ncc3C[C@H]21", "activity change, negative = viability loss": "-27.1% (inactive)"}
{"smiles": "NCCc1cc(O)c(O)cc1O", "activity change, negative = viability loss": "-8.94% (inactive)"}
{"smiles": "COc1cc(CC(C)N)cc2c1OCO2", "note": "(stereo not drawn)", "activity change, negative = viability loss": "-19% [at 92.7 µM] (inactive)"}
{"smiles": "C[C@H](N)[C@H](O)c1ccc(O)c(O)c1", "activity change, negative = viability loss": "-18.1% (inactive)"}
{"smiles": "CN(C)CCc1c[nH]c2cccc(OP(=O)(O)O)c12", "activity change, negative = viability loss": "-11.1% [at 92.7 µM] (inactive)"}
{"smiles": "C=CCC1(C(C)CC)C(=O)NC(=O)NC1=O", "note": "(stereo not drawn)", "activity change, negative = viability loss": "-5.51% (inactive)"}
{"smiles": "CCCOC(=O)c1cncn1C(C)c1ccccc1", "note": "(stereo not drawn)", "activity change, negative = viability loss": "-1.73% (inactive)"}
{"smiles": "O=C(CCCN1CCC2(CC1)C(=O)NCN2c1ccccc1)c1ccc(F)cc1", "activity change, negative = viability loss": "-13.7% (inactive)"}
{"smiles": "Oc1cc(Cl)ccc1Oc1ccc(Cl)cc1Cl", "Potency": "3.16 µM (active) and 18.4 µM (active)"}
{"smiles": "C[CH2][Hg][S]c1ccccc1C(=O)O", "Potency": "1.64 µM (active)"}
{"smiles": "C[C@]12COC(=O)C[C@@H]1CC[C@@H]1[C@@H]2CC[C@@]2(C)[C@H]1CC[C@]2(C)O", "activity change, negative = viability loss": "-5.36% (inactive)"}
{"smiles": "CCCCOC(=O)c1ccccc1C(=O)OCc1ccccc1", "activity change, negative = viability loss": "-1.21% [at 92.7 µM] (inactive)"}
{"smiles": "O=[N+]([O-])c1cc([As](=O)(O)O)ccc1O", "activity change, negative = viability loss": "8.15% (inactive)"}
{"smiles": "Cc1ccc(-c2nc3ccc(C)cn3c2CC(=O)N(C)C)cc1", "activity change, negative = viability loss": "-15.5% (inactive)"}
{"smiles": "C#CCOC(C(=O)OCCN(C)C)(c1ccccc1)c1ccccc1", "activity change, negative = viability loss": "4.94% (inactive)"}
{"smiles": "c1ccc2nc(N3CCNCC3)ccc2c1", "activity change, negative = viability loss": "5.27% (inactive)"}
{"smiles": "CC1=C2C[C@H]3[C@@H](CC=C4C[C@@H](O)CC[C@@]43C)[C@@H]2CC[C@]12O[C@@H]1C[C@H](C)CN[C@H]1[C@H]2C", "activity change, negative = viability loss": "-21.8% (inactive)"}
{"smiles": "CC(=O)c1c(O)c(C)c(O)c(Cc2c(O)c3c(c(C(=O)/C=C/c4ccccc4)c2O)OC(C)(C)C=C3)c1O", "activity change, negative = viability loss": "-1.07% (inactive)"}
{"smiles": "COc1c2c(cc3c1OCO3)CCN(C)C2", "activity change, negative = viability loss": "-12.3% (inactive)"}
{"smiles": "CCN(CC)CCc1c[nH]c2ccccc12", "activity change, negative = viability loss": "-11.2% [at 178 µM] (inactive)"}
{"smiles": "CCC(C)(C)c1ccc(O)cc1", "activity change, negative = viability loss": "-32.3% (inactive)"}
{"smiles": "CC[N+]1(C)CCCC(OC(=O)C(O)(c2ccccc2)c2ccccc2)C1", "note": "(stereo not drawn)", "activity change, negative = viability loss": "7.14% (inactive)"}
{"smiles": "CC[n+]1c(-c2ccccc2)c2cc(N)ccc2c2ccc(N)cc21", "Potency": "14.6 µM (active)"}
{"smiles": "CC[C@@H](CO)NC(=O)[C@@H]1C=C2c3cccc4c3c(cn4C)C[C@H]2N(C)C1", "activity change, negative = viability loss": "-6.07% (inactive)"}
{"smiles": "CCCCCCCCCCCCCCCC[N+](C)(C)C", "Potency": "8.2 µM (active)"}
{"smiles": "CCC(CC)(CNC(=O)CCCO)c1cccc(OC)c1", "activity change, negative = viability loss": "-28.4% (inactive)"}
{"smiles": "COc1ccc(C(c2ccc(OC)cc2)C(Cl)(Cl)Cl)cc1", "Potency": "28.2 µM (active)"}
{"smiles": "O=[N+]([O-])c1c2ccccc2cc2ccccc12", "activity change, negative = viability loss": "6.71% [at 92.7 µM] (inactive)"}
{"smiles": "C[C@]12CC[C@H]3[C@@H](CCC4=CC(=O)CC[C@@]43C)[C@@H]1CC[C@@H]2C(=O)O", "activity change, negative = viability loss": "0.419% (inactive)"}
